DAX1 inh-1: blocks DAX1 repression of SF-1 activated StAR promoter. HEK293T StAR-luciferase reporter, SF-1/DAX-1 repression relief. inhibition, % at 6.8 µM. hit rate 1.1% among 370,000;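 active = inhibition above the mean over all tested compounds plus 3 SD, cut at about 3.6% in these data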;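 note: 0% = DAX-1 cells with DMSO and 100% = cells lacking DAX-1 with DMSO; higher inhibition means more luminescence from relief of DAX-1 repression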
hcDAF-12 act: activators of H. contortus DAF-12 nuclear receptor; HEK293 hcDAF-12 lit1-tk-luc reporter, luminescence; 0% DMSO, 100% Δ7-dafachronic acid; activation, % at 6.8 µM; hit rate 1.4% among 370,000; AID 652067;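 active = activation above the mean of all tested compounds plus 3 SD, cut at about 5.5% in these data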;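 note: 100% = response to 3 µM Δ7-dafachronic acid high control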
DAX1 inh-2: inhibits human nuclear receptor DAX1. hit rate 0.99% among 340,000. inhibition, % at 6.75 µM. HEK293 Gal4-DAX1 luciferase reporter, luminescence. P51843;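 active = inhibition above the mean over all tested compounds plus 3 SD, cut at about 4.2% in these data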;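 note: 0% = DAX1-transfected cells with DMSO and 100% = empty-vector control cells with DMSO; inhibition shows as a rise in luminescence from relieved DAX1 repression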
hgDAF12 agonist: agonists of H. glycines DAF-12 nuclear receptor; HEK293 GAL4-hgDAF12 UAS-luciferase reporter, agonist luminescence; normalized to butyrate control; activation, % at 6.8 µM; hit rate 1.8% among 370,000;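 active = activation above a cutoff set at the mean of all screened compounds plus 3 SD, cut at about 10% in these data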;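 note: 0% = DMSO wells and 100% = sodium butyrate wells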
ssDAF-12 act: activators of S. stercoralis DAF-12 nuclear receptor. HEK293 ssDAF-12/GRIP1 lit1-tk-luc reporter, luminescence; % of 3 µM dafachronic acid response. activation, % at 6.8 µM. hit rate 1% among 370,000. AID 652126;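 active = activation above the mean over all tested compounds plus 3 SD, cut at about 0.9% in these data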;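 note: 0% = DMSO-only wells and 100% = 3 µM delta7-dafachronic acid wells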
AHR activator: human AHR activation. activation, % at 5 µM. hit rate 2.5% among 320,000. AHR-responsive luciferase reporter cells, luminescence. P35869; in the data active = activation above about 47%;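 note: 0% = vehicle wells and 100% = reference agonist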
LXRb hcDAF ctr: counter-screen for hcDAF-12 agonists: agonists of human LXR-beta. activation, % at 6.8 µM. 3,400 tested, under 10 active. shares compounds with hcDAF-12 act. HEK293 Gal4-LXR tk-luc reporter, luminescence, 24 h; normalized: DMSO 0%, positive control 100%;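 active = mean percent activation of the reporter above a cutoff set as the average over tested compounds plus their standard deviation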
hcDAF12 conf: hcDAF-12 agonism, confirmation assay; activation, % at 6.8 µM; HEK293 hcDAF-12 lit1-tk-luc reporter, luminescence; % of Δ7-dafachronic acid response; shares compounds with hcDAF-12 act; hit rate 61% among 3,400; AID 743032;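 active = mean activation across triplicate tests above the threshold derived from the earlier primary screen, cut at about 5.5% in these data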;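 note: 0% = DMSO only wells and 100% = 3 µM Δ7-dafachronic acid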
The depositor's hits bear a star; . = no result given. Compounds with a hit are over-represented: about 5.7% of the library has one in this group of screens.

SMILES	DAX1 inh-1	hcDAF-12 act	DAX1 inh-2	hgDAF12 agonist	ssDAF-12 act	AHR activator	LXRb hcDAF ctr	hcDAF12 conf
COc1ccccc1/C=N\Nc1ccccc1[N+](=O)[O-]	1	7.0*	7.9*	6	-1	79*	2	6.4*
N#C/C(=C\Nc1ccc2cn[nH]c2c1)c1nc(-c2ccc(Cl)cc2)cs1	0	7.3*	2	2	0	52*	-1	3
COc1cc2c(cc1NC(=O)c1ccccc1F)CCCC2	2	8.2*	0	10	0	19	0	6.7*
COc1cc(/C=C/C(=O)O)cc(S(=O)(=O)Nc2ccc(S(=O)(=O)N3CCCCC3)cc2)c1OC	0	0	1	1	0	.	.	.
Cc1cc(O)c(C(=O)/C=C/c2ccc(Cl)cc2)c(=O)o1	1	13*	1	6	1	13	0	0
O=C(/C(=C(\[O-])c1ccccc1)[n+]1ccc2ccccc2c1)c1ccccc1	1	8.1*	0	3	1	37	0	5
O=c1c(Oc2ccccc2F)coc2cc(OCc3cnn(-c4ccccc4)c3)ccc12	0	1	2	1	-1	1	.	.
O=C(NC(=S)Nc1ccccc1N1CCCC1)c1ccc(F)cc1	0	9.1*	0	6	0	71*	0	3
CCC(C)NC(=O)Cn1cnc2sc(C)c(S(=O)(=O)N3CCCCC3)c2c1=O (stereo not given)	0	1	0	2	-1	0	.	.
CCOC(=O)C1(CCCc2ccccc2)CCN(C(=O)c2ocnc2C)CC1	1	1	0	0	-1	2	.	.
O=C(Nc1nccs1)c1cccc(N2C(=O)C3C4C=CC(C4)C3C2=O)c1 (stereo not given)	0	-1	-1	0	-1	3	.	.
Cc1cc(C)c(C)c(OC(=O)c2sc(Cl)nc2C)c1	0	0	1	-2	-2	3	.	.
COc1ccccc1NC(=O)NC(=O)c1ccccc1	0	11*	0	9	1	49*	1	13*
COc1ccc(-c2csc(NC(=O)c3c(C)noc3C)n2)cc1OC	-3	-2	-2	-5	-2	.	.	.
O=C(NCc1ccccc1)[C@@H]1CCCN1C(=O)[C@H]1CCCN1C(=O)c1cc(F)cc(F)c1	-1	2	.	-1	0	.	.	.
C=CCc1ccccc1OCC(O)CNC1CCCC1 (stereo not given)	0	7.2*	0	-3	-1	2	0	0
O=C(/C=C/c1ccco1)Nc1cccc2cccnc12	1	6.8*	0	10	1	48*	0	7.0*
Brc1ccc(C2Nc3cccc4cccc(c34)N2)s1	0	6.6*	0	5	0	19	0	4
CCOC(=O)c1cc(OCC)c2c(ccc3cc(OC)ccc32)n1	0	0	-1	0	-1	.	.	.
Cc1ccc(S(=O)(=O)Nc2ccc(-c3cn4ccc(C)cc4n3)cc2)cc1	0	-1	0	4	-2	40	.	.
COc1cccc(C(=O)NCc2ccco2)c1	0	0	-1	3	-1	6	.	.
CC(C)Oc1ncnc2c1[nH]c1ccccc12	-2	-3	-6	-4	-2	22	.	.
COc1cc(OC)cc(C(=O)n2cnnc2N)c1	0	0	-1	2	-2	8	.	.
CC(NC(=O)C1CCN(C(=O)c2ccc(F)cc2)CC1)c1ccc(-n2ccnc2)cc1 (stereo not given)	0	0	1	-1	-1	4	.	.
CCCN1CCN(C(=S)Nc2ccc([N+](=O)[O-])cc2)CC1	1	9.1*	-1	3	0	20	0	3
CC(C)c1cc(CNC(=O)CCc2nnc(CCCc3ccccc3)o2)on1	0	3	1	7	-1	1	.	.
CC(C)Cc1nnc(NC(=O)c2ccc(N3CCCC3=O)cc2)s1	0	-2	0	-1	0	-2	.	.

Source: PubChem
